“And” between values parts separate entries of the source, which are not always exact repeats. Identical values can stand only once. Hit rate of the full screen: of about 5,500 compounds, about 2,000 (36%) were called active. Not shown: some 18% with an inconclusive outcome. Rule as the data show it: active = normalized growth mostly below about 0.91 (no sharp cut-off); inconclusive = no clear call, values can overlap the other calls; inactive = mostly above about 0.92. This is one part of the list.
Test: chemical genetic growth profiling, strain panel (AID 1159580);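 also: tested at 20 µM; growth read once vehicle control cultures reached saturation at 30 °C; 1 = growth at the plate median or of vehicle wells; lower values mean less growth of the strain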
Conditions: S. cerevisiae deletion strains, growth OD

Measured: normalized growth

NC(N)=O
active: locus YJR043C, strain POL32, hits give low values 1.17 [resistant]
inactive: locus YAL013W, strain DEP1, hits give low values 1.02 | locus YAL021C, strain ccr4, hits give low values 1.02 | locus YAL026C, strain drs2, hits give low values 1.01 | locus YAL030W, strain snc1, hits give low values 1.02 | locus YBL061C, strain skt5, hits give low values 1.02 | locus YBR009C, strain hhf1, hits give low values 0.978 | locus YBR021W, strain FUR4, hits give low values 0.953 | locus YBR023C, strain chs3, hits give low values 1.02 | locus YBR171W, strain sec66, hits give low values 1.03 | locus YBR229C, strain ROT2, hits give low values 0.989 | locus YBR231C, strain swc5, hits give low values 1.03 | locus YBR279W, strain paf1, hits give low values 1.01 | locus YCL011C, strain gbp2, hits give low values 0.992 | locus YCL016C, strain dcc1, hits give low values 0.984 | locus YCL029C, strain bik1, hits give low values 0.991 | locus YCL061C, strain MRC1, hits give low values 1.03 | locus YCL069W, strain vba3, hits give low values 1 | locus YCR088W, strain abp1, hits give low values 1.01 | locus YDL005C, strain med2, hits give low values 1.01 | locus YDL035C, strain GPR1, hits give low values 1.01 | locus YDL040C, strain nat1, hits give low values 1.01 | locus YDL074C, strain BRE1, hits give low values 1.07 | locus YDL101C, strain DUN1, hits give low values 1 | locus YDL134C, strain PPH21, hits give low values 1 | locus YDL185W, strain tfp1, hits give low values 0.983 | locus YDL192W, strain arf1, hits give low values 0.994 | locus YDR001C, strain nth1, hits give low values 1.02 | locus YDR069C, strain doa4, hits give low values 1.04 | locus YDR101C, strain arx1, hits give low values 0.997 | locus YDR137W, strain rgp1, hits give low values 1.03 | locus YDR150W, strain NUM1, hits give low values 1.01 | locus YDR159W, strain sac3, hits give low values 0.965 | locus YDR162C, strain NBP2, hits give low values 1.04 | locus YDR195W, strain ref2 1.03 | locus YDR297W, strain sur2, hits give low values 1.01 | locus YDR318W, strain mcm21, hits give low values 0.998 | locus YDR334W, strain swr1, hits give low values 1.01 | locus YDR335W, strain msn5, hits give low values 1.01 | locus YDR388W, hits give low values 0.985 | locus YDR392W, strain spt3, hits give low values 0.959 | locus YDR502C, strain sam2, hits give low values 0.997 | locus YEL003W, strain gim4, hits give low values 1.01 | locus YEL037C, strain rad23, hits give low values 1.01 | locus YEL061C, strain CIN8 (second series), hits give low values 1.01 | locus YEL061C, strain CIN8, hits give low values 1.05 | locus YER015W, strain faa2, hits give low values 1.02 | locus YER016W, strain bim1, hits give low values 0.984 | locus YER110C, hits give low values 0.989 | locus YER111C, strain swi4, hits give low values 1.01 | locus YER155C, strain BEM2 (second series), hits give low values 1.01 | locus YER155C, strain BEM2, hits give low values 0.988 | locus YER167W, strain BCK2, hits give low values 0.983 | locus YFR010W, strain ubp6, hits give low values 1.01 | locus YGL078C, strain dbp3, hits give low values 0.988 | locus YGL086W, strain mad1, hits give low values 0.99 | locus YGL167C, strain pmr1, hits give low values 1.02 | locus YGL173C, strain kem1, hits give low values 1.02 | locus YGL227W, strain vid30, hits give low values 1.02 | locus YGL240W, strain doc1, hits give low values 1.03 | locus YGL248W, strain PDE1, hits give low values 1 | locus YGL253W, strain hxk2, hits give low values 1.01 | locus YGR078C, strain PAC10, hits give low values 1.03 | locus YGR135W, strain pre9, hits give low values 1 | locus YGR229C, strain SMI1, hits give low values 1.03 | locus YGR252W, strain gcn5, hits give low values 0.986 | locus YHR013C, strain ard1, hits give low values 0.998 | locus YHR027C, strain rpn1, hits give low values 1.01 | locus YHR030C, strain SLT2, hits give low values 0.986 and 1.01 | locus YHR079C, strain IRE1 (second series), hits give low values 0.991 | locus YHR079C, strain IRE1, hits give low values 1.01 | locus YHR094C, strain hxt1, hits give low values 0.996 | locus YHR129C, strain ARP1, hits give low values 0.998 | locus YHR142W, strain chs7, hits give low values 1.02 | locus YHR200W, strain rpn10, hits give low values 0.994 | locus YIL066C, strain RNR3, hits give low values 1.01 | locus YIL073C, strain SPO22, hits give low values 1.02 | locus YIL125W, strain kgd1, hits give low values 0.987 | locus YIR030C, strain dcg1, hits give low values 0.99 | locus YJL092W, strain hpr5, hits give low values 1.01 | locus YJL095W, strain BCK1 (second series), hits give low values 1.03 | locus YJL095W, strain BCK1, hits give low values 1.05 and 1.01 | locus YJL115W, strain asf1, hits give low values 1.01 | locus YJL129C, strain trk1, hits give low values 1.03 | locus YJL134W, strain LCB3, hits give low values 0.99 | locus YJL154C, strain vps35, hits give low values 1.01 | locus YJL164C, strain tpk1, hits give low values 0.985 | locus YJL166W, strain qcr8, hits give low values 1.02 | locus YJL168C, strain set2, hits give low values 0.98 | locus YJL187C, strain SWE1 (second series), hits give low values 1 | locus YJL187C, strain SWE1, hits give low values 1.02 | locus YJR066W, strain TOR1, hits give low values 0.951
